49 compounds from PubChem BioAssay AID1259421 (Broad Institute, 2018) can be followed below.

SMILES strings stand for the structures. Values joined by “and” are separate entries in the source; they are usually repeats but may differ in a detail not shown here. Equal values may be shown once. The whole screen tested about 6,400 compounds, of which about 610 (9.5%) were called active. No stated cut-off is given here; in the data, active means activity change below about -70%; inconclusive means no clear call, values can overlap the other calls; inactive means above that. What follows is part of a selection rich in actives, with near analogues and random picks from the rest. A structure can be active in one record and inactive in another.

A short description of the assay: T. gondii ME49Luc in HeLa cells, luciferase assay, 72 h, no IFN-y (AID 1259421). The following applies: stronger effect = lower value, concentration not given here.
Take `Cc1cc2c(OCC(CNC(C)(C)C)OC(=O)c3ccccc3)cccc2[nH]1` (centres undefined): the activity change, negative = inhibition is 18.3% (inactive).
`Cc1nc2sccn2c(=O)c1CCN1CCC(=C(c2ccc(F)cc2)c2ccc(F)cc2)CC1`: the activity change, negative = inhibition was -60.2% (inactive) and 18.5% (inactive).
The figure for `O=C(O)C1CC(O)CN1` (centres undefined) is -0.806% (inactive); for `CCCCc1oc2ccccc2c1C(=O)c1cc(I)c(OCCN(CC)CC)c(I)c1` it is -58.9% (inactive).
With `CC(O)CN(CCN(CC(C)O)CC(C)O)CC(C)O` (centres undefined), the activity change, negative = inhibition was 15.4% (inactive).
With `Cn1cc(C(=O)[C@@H]2CCc3nc[nH]c3C2)c2ccccc21`, the activity change, negative = inhibition is 3.43% (inactive).
As for `Nc1nc2c(c(=O)[nH]1)N(C=O)[C@@H](CNc1ccc(C(=O)N[C@@H](CCC(=O)O)C(=O)O)cc1)CN2`, the activity change, negative = inhibition is 22.2% (inactive).
Take `CC(C)Cn1cnc2c1c(=O)n(C)c(=O)n2C`: the activity change, negative = inhibition was 12.6% (inactive).
On to `CC/C(=C(/c1ccccc1)c1ccc(OCCN(C)C)cc1)c1ccccc1`, for which the activity change, negative = inhibition was -72.4% (active).
As for `CCn1c(=O)[nH]c2ccccc21`, the activity change, negative = inhibition is 10.3% (inactive) and 2.46% (inactive).
Under `C[C@]12C=CC(=O)C=C1CCC1C2[C@@H](O)C[C@@]2(C)C1CC[C@]2(O)C(=O)COC(=O)CCC(=O)O` (some centres undefined) stands -10.6% (inactive) and -6.45% (inactive).
`CCN1CCCC(OC(=O)C(c2ccccc2)c2ccccc2)C1` (centres undefined): the activity change, negative = inhibition is 9.52% (inactive) and 11.2% (inactive).
Turning to `CNC(=O)[C@H]1O[C@@H](n2cnc3c(NCc4cccc(I)c4)nc(Cl)nc32)[C@H](O)[C@@H]1O`, the activity change, negative = inhibition was -25.8% (inactive).
For the compound `Cc1c(N(C)C)c(=O)n(-c2ccccc2)n1C`, the activity change, negative = inhibition is 13% (inactive).
In the case of `CS(=O)(=O)Nc1cc2occ(NC=O)c(=O)c2cc1Oc1ccccc1`, the activity change, negative = inhibition was 15.7% (inactive).
Under `CC#CCOC(=O)c1c(C)nc2sc3c(c2c1N)CCC(O)C3` (centres undefined) stands 49.7% (inactive) and 66.7% (inactive); under `CN(C)C(=O)Nc1cccc(-c2ccc(N(C)C)cc2)c1`, 27.1% (inactive); under `CCc1c2c(nc3ccc(O)cc13)-c1cc3c(c(=O)n1C2)COC(=O)[C@]3(O)CC`, -93.3% (active).
On to `CC(C)NC(=O)COc1cccc(-c2nc(Nc3ccc4[nH]ncc4c3)c3ccccc3n2)c1`, for which the activity change, negative = inhibition was -49.1% (inactive).
As for `CC(=O)O[C@]1(C(C)=O)CCC2C3C=C(C)C4=CC(=O)CCC4(C)C3CCC21C` (some centres undefined), the activity change, negative = inhibition was 4.78% (inactive) and -4.91% (inactive).
With `CCOC(=O)[C@@H](N)CCC(=O)N[C@@H](CSCc1ccccc1)C(=O)N[C@@H](C(=O)OCC)c1ccccc1`, the activity change, negative = inhibition was -2.09% (inactive).
As to `CO[C@H]1C=CO[C@@]2(C)Oc3c(C)c(O)c4c(O)c(c5c(nc6cc(C)ccn65)c4c3C2=O)NC(=O)/C(C)=C\C=C/[C@H](C)[C@H](O)[C@@H](C)C(O)[C@@H](C)[C@H](OC(C)=O)[C@@H]1C` (some centres undefined), the activity change, negative = inhibition was 2.45% (inactive).
Take `C[C@]12CCC(=O)C=C1CCC1C2C(=O)C[C@@]2(C)C1CC[C@]2(O)C(=O)CO` (some centres undefined): the activity change, negative = inhibition was -0.365% (inactive) and 6.68% (inactive).
For `CCCCCCCCCCCCCCCC(=O)C1C(=O)OC(CO)C1=O` (centres undefined), the activity change, negative = inhibition is 6.7% (inactive).
The figure for `NCCCCN(Cc1nc2ccccc2[nH]1)[C@H]1CCCc2cccnc21` is 25.8% (inactive).
The figure for `CNC(=O)c1cc(Oc2ccc(NC(=O)Nc3ccc(Cl)c(C(F)(F)F)c3)c(F)c2)ccn1` is -86.3% (active) and -83.6% (active); for `Cc1cc(C)c(CNC(=O)c2cc(-c3ccc(CN4CCOCC4)cc3)cc3c2cnn3C2CCCC2)c(=O)[nH]1` it is -31% (inactive).
For the compound `O=C(OOC(=O)c1ccccc1)c1ccccc1`, the activity change, negative = inhibition was 3.51% (inactive).
Under `O=c1[nH]c(=O)c2[nH]c(=O)[nH]c2[nH]1` stands 3.85% (inactive); under `CNC(=O)[C@@H](c1ccccc1)N1CCc2cc(OC)c(OC)cc2[C@@H]1CCc1ccc(C(F)(F)F)cc1`, 7.93% (inactive).
For `O=C(O)CCc1c[nH]c2ccccc12`, the activity change, negative = inhibition was 16.9% (inactive).
Under `C[C@]12CCC3c4ccc(O)cc4CCC3C1CC[C@@H]2O` (some centres undefined) stands -87.4% (active).
In the case of `Cc1c(CN2CCN(C(=O)[C@H](C)O)CC2)sc2c(N3CCOCC3)nc(-c3cnc(N)nc3)nc12`, the activity change, negative = inhibition was -21.6% (inactive).
Regarding `O=C(NCCCCN1CCOCC1)c1cc2ccccc2o1`, the activity change, negative = inhibition was 0.553% (inactive).
Turning to `COc1ccc2c(Oc3ccc(NC(=O)c4c(C)n(CC(C)(C)O)n(-c5ccccc5)c4=O)nc3)ccnc2c1`, the activity change, negative = inhibition is -67.1% (inactive) and -82.5% (active).
For `CN1c2ccccc2C(=O)N2CCc3c([nH]c4ccccc34)C21` (centres undefined), the activity change, negative = inhibition is -71.6% (active).
On to `CCCN1CCN(c2ccc(C(=O)NC3(C(=O)NCC#N)CCCCC3)cc2)CC1`, for which the activity change, negative = inhibition was 15.1% (inactive).
Turning to `CO[C@@]12[C@@H]3NC3CN1C1=C(C(=O)C(N)=C(C)C1=O)[C@@H]2COC(N)=O` (some centres undefined), the activity change, negative = inhibition was -81.9% (active) and -22.7% (inactive).
As to `Cc1cc2nc3c(=O)[nH]c(=O)nc-3n(C)c2cc1C=O`, the activity change, negative = inhibition was 9.97% (inactive) and 10.7% (inactive).
As to `O=C(O)C1/C(=C\CO)OC2CC(=O)N21` (centres undefined), the activity change, negative = inhibition was 6.21% (inactive).
Consider `O=C(O)C1=CC(O)C(O)[C@H](O)C1` (some centres undefined), for which the activity change, negative = inhibition is -17.2% (inactive).
Under `NC(=O)C1CCCN1C(=O)C(Cc1cnc[nH]1)NC(=O)C1CCC(=O)N1` (centres undefined) stands 2.14% (inactive).
Regarding `CCC(C)n1ncn(-c2ccc(N3CCN(c4ccc(OC[C@H]5CO[C@](Cn6cncn6)(c6ccc(Cl)cc6Cl)O5)cc4)CC3)cc2)c1=O` (some centres undefined), the activity change, negative = inhibition was -63.1% (inactive) and -38.1% (inactive).
For `C[C@H](CCC(=O)NCC(=O)O)[C@H]1CCC2C3C(C[C@H](O)[C@@]21C)[C@@]1(C)CC[C@@H](O)CC1C[C@H]3O` (some centres undefined), the activity change, negative = inhibition was 3.03% (inactive).
Take `Nc1[nH]c(=O)ncc1F`: the activity change, negative = inhibition is 8.39% (inactive) and -90.4% (active).
Regarding `CC(=O)Nc1ccc(C(=O)O)cc1`, the activity change, negative = inhibition is 5.72% (inactive).
The figure for `CCCCCCCCCCCCCCCCCCCCCC(=O)O` is -1.78% (inactive); for `CNC(=O)c1cc(COc2nnc(Nc3ccc(Cl)cc3)c3ccoc23)ccn1` it is -9.12% (inactive).
Take `O=P(O)(O)OC[C@H]1OC(O)[C@H](O)[C@@H](O)[C@@H]1O` (some centres undefined): the activity change, negative = inhibition is 7.08% (inactive).
